# Screens (PubChem BioAssay)
# GLD-1 TGE inh: GLD-1-TGE RNA interaction inhibition (C. elegans); purified GLD-1 + fluorescein TGE RNA, fluorescence polarization; 320,000 compounds, 0.44% hits; inhibition, % at 5.96 µM; Q17339;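 active = percent inhibition above a per-plate cutoff, the plate mean of test compounds plus 3 SD, cut at about 30% in these data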;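 note: 0% = DMSO wells with GLD-1 and probe and 100% = wells lacking GLD-1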
# EBV gp42 inh: inhibitors of Epstein-Barr virus glycoprotein 42. Q1HVG2. Fluorescence polarization binding assay, mP read-out. inhibition, % (tested at 21.74 µM). 220,000 compounds, 0.42% hits; in the data active = inhibition above about 50%
# MCL1-BIM inh: disrupts human MCL1 binding to BIM-BH3 peptide; inhibition, % at 10.9 µM; Q07820; 320,000 compounds, 0.68% hits; GST-MCL1 / FITC-Bim-BH3 fluorescence polarization;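 active = inhibition above the mean inhibition of all tested compounds plus 3 SD, set per campaign, cut at about 40% in these data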;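 note: 0% = DMSO wells and 100% = unlabeled Bim-BH3 peptide control; higher means more loss of mP so more displacement of Bim peptide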
# Target sequence (Q07820 whole entry, looked up): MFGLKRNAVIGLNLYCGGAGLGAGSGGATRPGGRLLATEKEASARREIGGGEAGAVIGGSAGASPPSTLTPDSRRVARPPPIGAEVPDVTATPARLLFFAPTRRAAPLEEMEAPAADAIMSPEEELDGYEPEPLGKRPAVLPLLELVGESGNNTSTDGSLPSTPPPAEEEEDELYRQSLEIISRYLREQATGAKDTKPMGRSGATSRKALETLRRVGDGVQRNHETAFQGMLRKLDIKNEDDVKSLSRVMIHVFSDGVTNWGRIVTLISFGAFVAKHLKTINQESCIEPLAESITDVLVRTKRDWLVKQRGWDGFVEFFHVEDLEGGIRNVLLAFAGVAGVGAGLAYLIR
# MEX-5 binding: C. elegans MEX-5 TCR-2 RNA binding activity | Q9XUB2 | MEX-5/FITC-TCR2 RNA binding, fluorescence polarization; active compounds read low | activity score (negative = inhibition of binding), % at 10 µM | 300,000 compounds, 0.38% hits;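 active = inhibition past about -25% in most replicates, and total fluorescence under double the plate's negative control median, limit read from the data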;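 note: 0% = DMSO and -100% = 5 µM competing unlabeled TCR2 RNA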
# Bcl-xL primary: Bcl-xL (human) inhibition; GST-Bcl-xL / FITC-Bim BH3 peptide fluorescence polarization; inhibition, % at 10.9 µM; 320,000 compounds, 0.7% hits; AID 2129;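 active = inhibition above the mean of all tested compounds plus 3 SD, cutoff set per campaign, cut at about 30% in these data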;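 note: 0% = DMSO wells and 100% = unlabeled Bim-BH3 peptide competitor; inhibitors lower millipolarization by displacing the labeled peptide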
# Target sequence (Q07817 whole entry, looked up): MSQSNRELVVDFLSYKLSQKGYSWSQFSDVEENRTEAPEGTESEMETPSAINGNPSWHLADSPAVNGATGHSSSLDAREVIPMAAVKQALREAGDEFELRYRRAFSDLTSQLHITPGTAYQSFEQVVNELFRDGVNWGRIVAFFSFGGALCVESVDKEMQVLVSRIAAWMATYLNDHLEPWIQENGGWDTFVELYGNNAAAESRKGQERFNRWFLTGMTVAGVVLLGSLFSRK
# E coli Lon inh: inhibits E. coli Lon protease | inhibition, % at 7.94 µM | P0A9M0 | AID 602123 | 360,000 compounds, 0.42% hits | purified E. coli Lon protease, fluorescence polarization; in the data active = inhibition above about 13%, passing the limit was not always enough;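 note: 0% = enzyme with probe and DMSO and 100% = no enzyme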
# An asterisk follows results filed as active; i = inactive; u = inconclusive; x = no result given. An excerpt weighted towards active compounds, which were near 1.4% of everything screened.
SMILES,GLD-1 TGE inh,EBV gp42 inh,MCL1-BIM inh,MEX-5 binding,Bcl-xL primary,E coli Lon inh
Cc1cccc(NC(=O)COC(=O)c2cccc3c2C(=O)c2ccccc2C3=O)c1C,1.4,1.6,8.4,1.0,16.4,5.2
CCN1CCN(Cc2c(O)ccc3c2O/C(=C\C=C\c2ccccc2OC)C3=O)CC1,-22.0,-105.3,1.9,u,39.5*,-39.6
CC1CCCCC1NC(=O)C1CCC(CNS(=O)(=O)c2ccccc2)CC1 (centres undefined),1.7,x,6.6,-1.5,-1.1,-5.5
CCC(C)NC(=S)Nc1ccc(C(=O)OC)cc1 (centres undefined),1.6,5.4,14.7,-1.6,8.3,1.0
CC1=C/C(=C\C=C(C#N)C#N)N(C)c2ccccc21,-182.2,-28.6,20.6,3.5,35.4*,-68.2
Cc1ccccc1S(=O)(=O)NNC(=O)C(=O)NNc1ccccn1,8.2,-2.8,10.1,-25.6*,2.8,-3.0
O=C(O)c1ccc(S(=O)(=O)/N=C2\C=C(Nc3ccccc3F)C(=O)c3ccccc32)cc1,8.6,x,28.9,-42.2*,23.9,4.3
CCCc1cc(=O)n(-c2nc3ccccc3s2)[nH]1,1.4,69.5*,10.0,x,3.4,2.4
COC(=O)CCC(=O)OC1(C)C(=O)C2=CN(C(CO)CO)C(c3ccc(OC)cc3)=CC2=C(Br)C1=O (centres undefined),13.2,18.3,39.9*,-8.0,38.2*,x
Cc1nc(C)c(-c2ccc(SCc3ccc([N+](=O)[O-])cc3)nn2)s1,-3.6,x,13.9,4.3,5.1,4.8
CSCC(C)N1CCC(n2nccc2NC(=O)c2ccccc2C)CC1 (centres undefined),23.0,x,38.7,-4.6,37.8*,-4.8
O=C(c1cccc(Br)c1)N1CCCc2ccccc21,3.6,x,4.0,0.1,1.6,7.6
COc1cc2c3nnc(-c4ccccc4)c-3cn(Cc3ccccc3F)c2cc1OC,-1.3,-151.3,-93.7,-58.9*,-9.0,x
COc1cc([N+](=O)[O-])c2ncsc2c1,2.1,-11.0,-2.2,-1.3,3.0,-15.2
O=C(CSc1nc2ncccc2[nH]1)Nc1ccc2c(c1)OCO2,1.7,72.7*,3.1,0.3,2.4,-5.8
CCOC(=O)CN(C(=O)CNC(=O)c1ccco1)C(C(=O)NC1CCCC1)c1ccccc1OCC (centres undefined),13.8,-17.3,4.5,1.0,2.3,-5.5
O=C(NNC(=O)c1ccccc1O)c1ccco1,5.3,-6.8,18.0,-29.2*,8.1,-2.6
N#C/C(=C\C=C\c1ccccc1)c1nc(-c2ccc3c(c2)OCO3)cs1,-3.8,155.9*,-30.1,-5.8,2.6,-34.2
O=C(N/N=C/c1cccnc1)c1cc(O)c(O)c(O)c1,8.2,x,27.3,-31.0*,14.8,-12.5
CCc1ccccc1NC(=S)N(Cc1ccc(OC)cc1)CC1CCC(C(=O)O)CC1 (centres undefined),4.4,1.3,2.9,1.5,8.0,-8.7
CCC(CC)C1C(C#N)=C(N)Oc2cc(C)oc(=O)c21 (centres undefined),3.9,-7.8,-11.9,3.7,-2.4,-4.1
Cc1ccc(C2C(C#N)=C(N)Oc3cc4c(cc32)OCO4)cc1 (centres undefined),1.1,2.7,-6.0,-1.3,-0.8,-5.1
O=C(c1ccco1)N1CCN(c2nc3ccccc3n3nnnc23)CC1,6.1,33.4,30.2,-3.0,41.3*,-27.5
CC(C)CCn1c(=O)c2sccc2n2c(CCCC(=O)N3CCC(N4CCCCC4)CC3)nnc12,1.0,x,2.9,-2.2,3.1,-5.0
CN1CCc2c(sc3c2c(=O)n(-c2ccc(Cl)cc2)c2nncn32)C1,3.6,-1.9,9.8,-0.4,8.3,-12.5
SMILES,GLD-1 TGE inh,EBV gp42 inh,MCL1-BIM inh,MEX-5 binding,Bcl-xL primary,E coli Lon inh
CCn1ccc(C(=O)NC2C(=O)N3C(C(=O)O)=C(C)CSC23)n1 (centres undefined),-1.1,-13.2,0.0,x,-1.6,-6.4
Cc1cc(C)n(CCCNC(=O)c2ccc(C)c(S(=O)(=O)N3CCOCC3)c2)n1,3.8,x,0.8,-0.5,4.4,-3.4
CCN(CC)CCCOc1ccc(Cl)c(Cl)c1,-0.9,27.1,31.8,-1.6,36.0*,-9.8
Cn1c(=O)c(C(=O)COC(=O)c2cc(-c3ccco3)nc3ccccc23)c(N)n(CC2CC2)c1=O,11.5,-21.1,43.5*,-11.1,26.8,x
CCc1nnc(NC(=O)c2cc(-c3ccccn3)nc3ccccc23)s1,-1.0,-2.7,6.4,-3.1,7.2,1.7
CCc1ccc2nc3sc(C(=O)N4CCc5ccccc54)c(N)c3cc2c1,5.0,158.8*,-2.5,1.4,5.6,x
N#CC1=C(N)C(C#N)(C#N)C(c2cccnc2)C2COCC=C12 (centres undefined),22.9,3.0,27.9,-26.0*,26.5,3.6
CCCCn1c(N)c(N(CC(C)C)C(=O)C2CCN(S(=O)(=O)c3ccc(C)cc3C)CC2)c(=O)[nH]c1=O,-3.5,x,-2.4,2.0,0.9,-0.4
O=c1[nH][nH]c2c(N=Cc3ccccc3O)ccc(F)c12,x,11.8,x,x,x,25.2*
O=C1N=C(N2CCCCC2)S/C1=C/C1=Cc2ccccc2OC1,0.9,-14.3,4.3,-43.1*,5.0,-0.9
CN1CCCC1CCNc1ccc2sc3ccccc3c(=O)c2c1 (centres undefined),38.5*,x,30.7,-5.0,32.9*,-18.2
O=c1oc2cc(O)c(Cl)cc2c2ccccc12,9.2,-1.7,-2.2,-0.7,3.0,-1.6
CCN(CC)C(=O)/C(=C\c1ccc(Br)cc1)NC(=O)c1ccccc1OC,-3.7,60.7*,8.7,1.1,6.6,-4.8
COc1ccc(-n2c(N)c(C#N)c3ccc([N+](=O)[O-])cc3c2=O)cc1,8.0,52.0*,16.7,-5.0,19.3,-0.9
N#CC(C#N)=C1C=CC=CN1/C(=C\c1ccccc1Cl)C(=O)c1ccccc1,25.8,20.8,43.5*,x,51.5*,13.3
COc1cc(/C=C2\S/C(=N/S(=O)(=O)c3ccccc3)NC2=O)c([N+](=O)[O-])cc1OC,17.1,4.3,37.9,-5.0,36.9*,4.7
COc1cc(Cl)c(C)cc1NC(=O)c1ccc(NS(=O)(=O)c2ccc(F)c(F)c2)cc1,1.1,-2.0,-0.7,-1.6,0.0,-3.0
COC(=O)Sc1nc(N2CCOCC2)c2c(c1C#N)CC(C)(C)OC2,0.3,-9.4,3.1,0.9,6.7,8.4
COc1ccc(C2=CC(c3ccc(Cl)cc3)n3cnnc3N2)cc1OC (centres undefined),44.0*,54.7*,62.4*,-11.4,58.7*,7.7
N#CC1=C(N)C(C#N)(C#N)[C@H](c2cccnc2)[C@H]2CN(C(=O)OCc3ccccc3)CC=C12,8.4,4.0,12.3,-0.6,7.8,6.6
C=CCN(CC=C)C(=O)c1ccc(OC2CCN(C(C)=O)CC2)c(OC)c1,-1.8,x,1.6,1.4,6.6,7.9
Cc1ccc(CNC(=O)CN2c3cccc4cccc(c34)S2(=O)=O)cc1,21.9,x,5.5,x,42.1*,-4.3
